FLuc counter – inhibits or activates purified firefly luciferase, miR-21 counter-screen; P08659; purified FLuc, Km substrates, luminescence inhibition; Potency, µM (top dose mostly 57.5 µM), without a hit: at the top dose activity change, negative = inhibition, hits mostly inhibitors; 360,000 compounds, 6.9% hits; AID 588342;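 note: plate controls were vehicle for no effect and reference inhibitor for full effect; nearly all actives have a fitted effect of over 55% in size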
Target sequence (P08659 whole entry, looked up): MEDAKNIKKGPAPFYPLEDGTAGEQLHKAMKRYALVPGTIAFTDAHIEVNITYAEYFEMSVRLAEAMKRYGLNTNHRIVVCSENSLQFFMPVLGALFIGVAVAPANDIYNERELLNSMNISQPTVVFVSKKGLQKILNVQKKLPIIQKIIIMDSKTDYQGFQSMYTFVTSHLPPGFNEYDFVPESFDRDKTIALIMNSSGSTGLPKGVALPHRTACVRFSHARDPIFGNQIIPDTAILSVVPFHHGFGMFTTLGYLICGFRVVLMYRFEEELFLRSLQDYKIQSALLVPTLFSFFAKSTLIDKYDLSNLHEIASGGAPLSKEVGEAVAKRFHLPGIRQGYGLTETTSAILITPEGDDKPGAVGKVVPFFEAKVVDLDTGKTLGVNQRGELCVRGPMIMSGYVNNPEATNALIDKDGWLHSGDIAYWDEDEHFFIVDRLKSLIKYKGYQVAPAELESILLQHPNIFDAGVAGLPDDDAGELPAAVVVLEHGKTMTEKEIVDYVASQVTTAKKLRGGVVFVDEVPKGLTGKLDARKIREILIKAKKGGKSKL
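Biochemical qHTS of compounds, final roughly 60 µM downward over six points, against 10 nM purified firefly luciferase using Km concentrations of substrates (10 uM D-luciferin, 10 uM ATP) in Tris acetate pH 7.5 buffer; luminescence output.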
ELG1 genotox – inducers of genotoxicity in HEK293T ELG1-luciferase cells; HEK293T ELG1-luciferase reporter, luminescence, 16 h; Potency, µM (highest dose often 46 µM), for inactives: at the highest dose activity change, positive = activation, most hits filed as activators; 330,000 compounds, 1.3% hits; AID 504466; note: % of control where 0% means no effect; nearly all actives have a fitted effect of over 60% in size
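Genotoxic stress is detected as increased luminescence from luciferase-tagged ELG1 in HEK293T cells, measured with ONE-Glo after a 16 hr treatment at 37 °C.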
Rab9 promoter act – activators of Rab9 promoter | Huh7 Rab9 promoter-luciferase reporter, luminescence, 24 h | Potency, µM (series often up to 9.22 µM), for the others: top-dose activation, negative = inhibition, hits mostly activators | 320,000 compounds, 2.8% hits | AID 485297; note: % of control where 0% means no effect; nearly all actives have a fitted effect of over 60% in size
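Rab9 promoter-driven luciferase in stably transfected Huh7 cells; 1500 cells/well rested 2 h, exposed to compound in DMSO for 24 h at 37 °C, 5% CO2. Luminescence read 10 min after adding luciferase reagent at ambient temperature.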
SMN2 splice up – SMN2 splice variant enhancement | 210,000 compounds, 2.8% hits | AID 1458 | HEK293 SMN2-luciferase splicing reporter, luminescence, 30-36 h | Potency, µM (doses to about 46.1 µM), without a hit: at the highest dose activity change, positive = activation, usual class: activators; note: % of control where 0% means no effect; nearly all actives have a fitted effect of over 55% in size
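qHTS luciferase splicing reporter: luminescence rises when SMN2 exon 7 is included in transfected HEK293 cells. Compound exposure lasted 30-36 h at 37C, with 4.5 mM final sodium butyrate as control, followed by a ONE-Glo read.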
NPC1 promoter act – activates the NPC1 promoter; 320,000 compounds, 2.4% hits; Huh7 NPC1 promoter luciferase reporter, 24 h; Potency, µM (series often up to 9.22 µM), inactives show at the highest dose activation, most hits filed as activators; note: % of control where 0% means no effect; nearly all actives have a fitted effect of over 60% in size
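Quantitative HTS used a cell-based reporter: Huh7 cells stably bearing the NPC1 promoter upstream of luciferase were treated with compounds for 24 h, and promoter activation was read as luminescence.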
KinaseGlo FLuc – Kinase-Glo luciferase inhibition (counter-screen); Q27757; Kinase-Glo luciferase, ATP luminescence, 8 min; Potency, µM (highest dose often 38.3 µM), without a hit: at the highest dose activity change, negative = inhibition, usual class: inhibitors; 200,000 compounds, 0.28% hits; note: % is set by controls: 0 for no effect and ±100 for the full control effect; nearly all actives have a fitted effect of over 60% in size
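Inhibition of Kinase-Glo luciferase light generation was assessed at 10 uM ATP in pH 7.2 imidazole buffer, with luminescence measured after eight minutes at ambient temperature.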
Starred values were filed as active, the others as inactive; ? = inconclusive; . = no result shown; [ ] = another dose, or the depositor's remark. Shown are actives, neighbours in structure and some others; about 7.3% of the full set was active somewhere. Calls come from the whole dose curve; as a rule, active = well fitted curve in the direction sought with a large enough effect; inconclusive = small, poorly fitted or top-dose-only effect, or another doubt; inactive = no such curve, though single readings can be large; an effect the other way counts as inactive or inconclusive. Potency is the fitted concentration of half-maximal effect.

SMILES | FLuc counter | ELG1 genotox | Rab9 promoter act | SMN2 splice up | NPC1 promoter act | KinaseGlo FLuc
CN1N=C2c3ccccc3CCC2C1c1ccc(Cl)cc1 (centres undefined) | 11µM* | ? | ? | . | ? | .
COc1ccc(OC)c(/C=N/NC(=O)c2[nH]ncc2Br)c1 | -10% | 1% | 7% | . | 3% | .
Cc1ccc2c(COC(=O)c3ccc(C)c(C)c3)cc(=O)oc2c1 | 6% | 6% | ? | . | 20% | .
CC(C)Nc1oc(-c2cccc3ccccc23)nc1C#N | 12µM* | ? | ? | 10% | 0% | 11%
Cc1cc(O)c(C(=O)/C=C/c2cccc([N+](=O)[O-])c2)c(=O)o1 | 21µM* | 1% | -16% | . | -13% | .
O=c1cc(-c2ccc(O)cc2)oc2cc(O)cc(O)c12 | . | . | 20%[46.1 µM] | 22µM* | ? | -5%
COc1ccccc1N1CCN(C(=O)c2nc(SC)ncc2Cl)CC1 | 1% | . | . | -12% | . | .
COc1cccc(NC(=O)Nc2ccncc2)c1 | ? | -2% | 18% | . | -1% | -6%
CCCn1cnc2cc(NCc3cccs3)ccc21 | 19µM* | ? | ? | . | ? | .
O=C(Nc1ccc(Cl)cc1C(=O)NCc1cccnc1)c1ccco1 | 0% | -1% | 0% | ? | 4% | -1%
CCOC(=O)C1=NNC(C(=O)c2ccccc2)C1c1ccc(C)cc1 (centres undefined) | ? | -1% | -1% | . | 1% | .
Cc1nn(-c2ccccn2)c(C)c1Oc1ccccc1O | -3% | 8% | 7% | -12% | 1% | 4%
CC1(C)CC(=O)c2sc(NC(=O)c3ccccc3)nc2C1 | 1.9µM* | ? | 0.71µM* | 13µM* | 0.45µM* | -15%
COc1cccc(C(=O)Nc2cccc(NC(=O)c3ccccc3Cl)c2)c1 | 15µM* | -8% | 10% | . | -1% | .
COc1ccc(-c2cc(C(=O)Nc3ccccc3SC)no2)cc1 | -1% | 5% | 25% | 7% | 5% | 12%
N=C(N)c1ccc(/C=C\c2ccc(C(=N)N)cc2)cc1 | . | . | . | -1%[9.22 µM] | . | -5%[7.66 µM]
Clc1ccccc1CSc1ncn(-c2ccccc2)n1 | 7.6µM* | ? | ? | 22µM* | 3.5µM* | -3%
CC(C)Nc1oc(-c2ccccc2)nc1-c1cccc2ccccc12 | . | . | . | 10% | . | -1%
COc1ccc(NC(=O)CSc2nc3nc(C)c(Cc4ccccc4Cl)c(C)n3n2)cc1OC | -13% | . | . | . | . | .
O=C(Nc1ccc2ncccc2c1)c1ccccc1 | -5% | 2% | 2% | . | -3% | .
c1ccc(CSc2nnc(NC3=NCCCCC3)s2)cc1 | 17µM* | ? | 4µM* | 15% | ? | -2%
CCOC(=O)c1c(NC(=O)c2cc3ccccc3c(=O)o2)sc2c1CCC(C(C)(C)C)C2 (centres undefined) | 17µM* | . | . | -4% | . | .
CCOC(=O)c1c(Nc2ccc(C)cc2)nnc(-c2ccccc2)c1-c1ccccc1 | -11% | . | . | -24% | . | .
COc1ccccc1C1=NC(c2ccc(F)cc2)N=C1C (centres undefined) | ? | 14% | ? | 23% | 20% | 5%
COc1ccc(/C=C/C(=O)OCCC(C)C)cc1 | . | . | . | . | . | -1%[39.9 µM]
SMILES | FLuc counter | ELG1 genotox | Rab9 promoter act | SMN2 splice up | NPC1 promoter act | KinaseGlo FLuc
COc1ccc(NC(=O)c2csc3c2CCCC3)cc1 | 3µM* | ? | 3.2µM* | 13µM* | 2µM* | 1%
Cc1ccccc1C(=O)Nc1sc2c(c1C(=O)O)CCC2 | 19µM* | -5% | -13% | 5% | -1% | -7%
CCOC(=O)C1CCCN(c2ncnc3c2cnn3-c2cccc(C)c2)C1 (centres undefined) | 24µM* | ? | 28% | 17% | 24% | 1%
CCN(CC)c1ccc(NC(=O)c2ccco2)cc1 | 3µM* | 1.8µM* | ? | 3.2µM* | 1.6µM* | 4%
O=C(Nc1cccc(NC(=S)NC(=O)c2cccs2)c1)c1ccccc1 | -11% | 9% | -2% | 26% | 2% | 0%
CCOc1nc(NCc2ccco2)nc(Nc2ccccc2F)n1 | -17% | ? | 30% | 7.1µM* | 29% | -7%
CC1CCN(S(=O)(=O)c2ccc3c(c2)CCN3C(=O)Nc2ccccc2Br)CC1 | 3% | . | . | 9% | . | .
O=C(NC(=S)Nc1cccc2cccnc12)c1ccccc1 | 7.6µM* | 6% | ? | 0% | ? | -2%
Cc1cc(C)cc(NC(=O)CSc2nc(=O)[nH]c3c2CCC3)c1 | -11% | . | . | . | . | .
O=C(Cn1c(=O)n2nc(-c3cccc(F)c3)nc2c2ccccc21)N1CCN(c2ccc(F)cc2)CC1 | -2% | . | . | . | . | .
CC(C)(C)OC(=O)N1CCC(c2c(C(=O)NCCN3CCOCC3)cnn2-c2ccc(F)cc2F)CC1 | -1% | . | . | . | . | .
COc1ccc(-c2cc(C(F)(F)F)n3nc(C(=O)Nc4sc5c(c4C(=O)OC(C)C)CCC(C)C5)cc3n2)cc1 (centres undefined) | 0% | . | . | 0% | . | .
CCOc1ccc2nc(N3CCN(C(=O)CS(=O)(=O)c4ccc(F)cc4)CC3)sc2c1 | 3µM* | . | . | . | . | .
O=C(c1ccco1)N1CCn2c1nc1ccccc12 | ? | ? | ? | 11µM* | ? | ?
COc1cc2ccccc2cc1C(=O)Nc1nccs1 | 8.5µM* | 12% | ? | . | 3.2µM* | .
O=C(Nc1cc(-c2nc3ccccc3o2)ccc1Cl)c1ccc(Br)o1 | 4% | . | . | 6% | . | .
CCCCC(CC)CNC(=O)CCCc1nnc2n(CCC)c(=O)c3sccc3n12 (centres undefined) | -2% | . | . | 4% | . | .
CC(=O)Nc1cccc(NC(=O)COc2ccc3c(c2)CCC3)c1 | 8.5µM* | 0% | 17% | . | 12% | .
CCS(=O)(=O)N1CCN(c2cnn(-c3ccccc3)c(=O)c2Cl)CC1 | -1% | 3% | -8% | 11% | 11% | -7%
O=C(Nc1ccc2oc(-c3cccnc3)nc2c1)c1ccc(Br)cc1 | -1% | . | . | -6% | . | .
NC(=O)c1ccccc1NC(=O)Nc1ccccc1Cl | ? | 2% | -2% | -6% | -2% | -12%
Cc1[nH]c2ccccc2c1/C=N/Nc1nc2ccccc2[nH]1 | 4.3µM* | ? | 18% | . | ? | .
COc1ccc(NC(=O)CSc2ncccc2C(=O)OC(C)C)cc1OC | ? | -5% | -20% | -38% | -2% | -5%

Bioassay records: PubChem, National Center for Advancing Translational Sciences (NCATS)
